Only some compounds are listed: those with a hit (about 8.5% of all), similar ones and a draw of the others.
ALDH1A1 inh – blocks purified human ALDH1A1 activity. Potency, µM (top dose mostly 75.3 µM), without a hit: top-dose activity, negative = inhibition, most hits filed as inhibitors. 7.3% of 220,000 active. Purified ALDH1A1, NADH fluorescence, propionaldehyde substrate. P00352; active = well fitted inhibition curve with a large enough effect, not every such curve was filed as active; inconclusive = small, poorly fitted or top-dose-only effect, or another doubt; inactive = no such curve, though single readings can be large or run the other way;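 also: potency is read from the fitted curve at half-maximal effect; plate controls were no enzyme wells and a reference inhibitor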
FBPA coupling cs – inhibits coupling enzyme system, counter-screen for aldolase hits | coupling enzyme system counterscreen, AmpLite Red fluorescence | activity change, negative = inhibition, % at 58.2 µM, hits read low | 0.67% of 290,000 active; in the data active = activity change below about -30%
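Counterscreen lacking aldolase: glyceraldehyde-3-phosphate coupling-enzyme reagent preincubated 10 min at RT with compound (at 57.5 uM final), then substrate/coupling system with AmpLite Red added; fluorescence read at 525/598 nm after 20 min RT.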
GoLoco inh red – inhibitors of human Gai1-RGS12 GoLoco interaction (red fluorophore); Potency, µM (top dose mostly 61.6 µM), without a hit: top-dose activity, negative = inhibition, actives largely listed as inhibitors; P63096; Gai1:RGS12 GoLoco peptide FP, rhodamine, 10 min; AID 880; 0.44% of 230,000 active; active = well fitted inhibition curve with a large enough effect, not every such curve was filed as active; inactive = no such curve, though single readings can be large or run the other way; also: potency is read from the fitted curve at half-maximal effect; nearly all actives have a fitted effect of over 30% in size
Sfp inh – Sfp phosphopantetheinyl transferase inhibition | 3.5% of 310,000 active | Q9F4F7 | Biochemical Sfp PPTase activity, qHTS | AID 1490 | Potency, µM, without a hit: largest response in the series, negative = inhibition, usual class: inhibitors;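 also: the enzyme is Sfp with the accession as filed and its product quenches rhodamine fluorescence; potency is read from the fitted curve at half-maximal effect; 0% = enzyme reaction without inhibitor and -100% = no enzyme wells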
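After 15 min at room temperature with compound, 15 nM Sfp received 5 uM rhodamine-CoA plus 12.5 uM BHQ-2-ybbR (50 mM Hepes pH 7.6, 10 mM MgCl2). Rate came from the fluorescence difference over 30 min, ex 525/em 598 nm.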
NPSR antag – antagonists of human neuropeptide S receptor cAMP signaling | Q6W5P4 | CHO-NPSR cells, cAMP TR-FRET, antagonist mode | Potency, µM (titrated, usually from 38.3 µM), inactives show top-dose activity change, negative = inhibition, most hits filed as inhibitors | 1% of 220,000 active; also: potency is read from the fitted curve at half-maximal effect; nearly all actives have a fitted effect of over 50% in size
Target sequence (Q6W5P4 whole entry, looked up): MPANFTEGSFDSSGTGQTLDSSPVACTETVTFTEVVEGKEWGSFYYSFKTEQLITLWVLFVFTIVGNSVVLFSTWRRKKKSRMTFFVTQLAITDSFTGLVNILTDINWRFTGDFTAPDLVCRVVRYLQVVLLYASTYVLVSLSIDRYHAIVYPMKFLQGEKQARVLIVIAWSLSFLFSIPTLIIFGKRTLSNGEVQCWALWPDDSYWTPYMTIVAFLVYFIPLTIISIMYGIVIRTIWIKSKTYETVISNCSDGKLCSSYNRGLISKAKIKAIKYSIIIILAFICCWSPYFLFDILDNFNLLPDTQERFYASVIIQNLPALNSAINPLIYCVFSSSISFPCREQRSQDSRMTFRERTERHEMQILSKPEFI
KDM4E inh – inhibitors of human JMJD2E histone demethylase. B2RXH2. JMJD2E catalytic domain, FDH-coupled NADH fluorescence (FDH is formaldehyde dehydrogenase). Potency, µM (highest dose often 57.1 µM), for inactives: at the highest dose activity change, negative = inhibition, hits mostly inhibitors. 1.6% of 230,000 active; active = well fitted inhibition curve with a large enough effect, not every such curve was filed as active; inconclusive = small, poorly fitted or top-dose-only effect, or another doubt; inactive = no such curve, though single readings can be large or run the other way;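 also: potency is read from the fitted curve at half-maximal effect; 0% = wells with enzyme and -100% = buffer wells without enzyme; nearly all actives have a fitted effect of over 50% in size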
Target sequence (B2RXH2 1-337 limits assumed): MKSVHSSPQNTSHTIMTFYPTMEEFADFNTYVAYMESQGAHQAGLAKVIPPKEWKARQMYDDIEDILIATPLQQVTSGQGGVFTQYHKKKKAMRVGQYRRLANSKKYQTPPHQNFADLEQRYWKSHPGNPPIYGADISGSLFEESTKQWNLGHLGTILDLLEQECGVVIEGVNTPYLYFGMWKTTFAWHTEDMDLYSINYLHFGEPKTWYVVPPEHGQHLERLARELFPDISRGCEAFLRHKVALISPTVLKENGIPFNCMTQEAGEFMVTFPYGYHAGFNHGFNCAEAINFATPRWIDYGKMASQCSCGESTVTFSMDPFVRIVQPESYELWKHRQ
Starred values were filed as active, the others as inactive; [ ] = remark or other dose. Unless noted, calls follow the shape of the dose curve; as a rule, active = well fitted curve in the direction sought with a large enough effect; inconclusive = small, poorly fitted or top-dose-only effect, or another doubt; inactive = no such curve, though single readings can be large; an effect the other way counts as inactive or inconclusive. Unless noted, % is scaled to controls: 0 for no effect and ±100 for the full control effect.

How did C=CCn1c(CNC(=O)c2ccco2)nnc1SCC(=O)c1ccccc1 do in these assays?
ALDH1A1 inh: -7%; FBPA coupling cs: -2; GoLoco inh red: 4%; Sfp inh: 45µM*; NPSR antag: 14%; KDM4E inh: 2%

Results for O=C(CN1C(=O)/C(=C2\SC(=S)N(C3CCS(=O)(=O)C3)C2=O)c2ccccc21)Nc1ccc(F)cc1 (stereo unspecified) ?
FBPA coupling cs: 3; GoLoco inh red: 5%; Sfp inh: -24%; NPSR antag: -1%; KDM4E inh: -1%

What do the screens show for `O=C(NCCc1nc2ccccc2[nH]1)C1CCC(=O)N(CCc2cccc(F)c2)C1` (stereo unspecified)?
FBPA coupling cs: 4; Sfp inh: 18%

What do the screens show for `COc1cc(/C=N/OCC(=O)NC23CC4CC(CC(C4)C2)C3)ccc1OCc1ccccc1`?
ALDH1A1 inh: 22µM*; FBPA coupling cs: -1; Sfp inh: inconclusive; NPSR antag: inconclusive; KDM4E inh: 12%

How did COc1cc(C2C(C#N)=C(N)N(N(C)C)C3=C2C(=O)CCC3)ccc1O (stereo unspecified) do in these assays?
FBPA coupling cs: -2; Sfp inh: -9%

Results for COc1cc(CNCc2cc(OC)c(OC)c(OC)c2)cc(OC)c1 ?
FBPA coupling cs: -4; Sfp inh: -21%

What do the screens show for `C/C(=N\Nc1nncc2ccccc12)c1cccc(OC(F)F)c1`?
FBPA coupling cs: -1; Sfp inh: 1%

What do the screens show for `O=C(N/N=C/C=C\c1ccco1)c1ccccn1`?
FBPA coupling cs: -26; GoLoco inh red: -1%; Sfp inh: 20µM*; NPSR antag: -16%; KDM4E inh: inconclusive

What do the screens show for `COc1ccc(NC(=O)c2cc(S(=O)(=O)N3CCOCC3)ccc2N2CCOCC2)cc1`?
Sfp inh: 17%

Results for Cc1ccc(-n2cc(CN3CCN(Cc4nccn4C)CC3)c(-c3ccc(F)cc3)n2)cc1 ?
ALDH1A1 inh: 25µM*; FBPA coupling cs: -2; GoLoco inh red: 6%; Sfp inh: 4%; NPSR antag: inconclusive; KDM4E inh: 6%

What do the screens show for `O=C1NC(=O)[C@@H]2C3c4ccccc4C=CN3[C@H](C(=O)c3cccs3)[C@H]12` (stereo partly specified)?
ALDH1A1 inh: 25µM*; FBPA coupling cs: -43*; GoLoco inh red: -36%; Sfp inh: 79µM*; NPSR antag: -15%[46.1 µM]; KDM4E inh: inconclusive

What do the screens show for `COc1ccc2[nH]c(=O)c(CN(CCc3ccccc3)Cc3nnnn3CC3CCCO3)cc2c1` (stereo unspecified)?
ALDH1A1 inh: inconclusive; FBPA coupling cs: -40*; GoLoco inh red: 2%; Sfp inh: 50µM*; NPSR antag: -22%[46.1 µM]; KDM4E inh: inconclusive

What do the screens show for `O=C(c1cc(-c2ccc(Cl)cc2Cl)on1)N1CCN(C(=O)c2ccco2)CC1`?
ALDH1A1 inh: 2.8µM*; GoLoco inh red: 73%; Sfp inh: -29%; NPSR antag: -18%[46.1 µM]; KDM4E inh: -1%

What do the screens show for `CC(=O)c1cccc(N(C(=O)CNC(=O)c2cccs2)C(C(=O)NCC2CCCO2)c2ccccc2)c1` (stereo unspecified)?
FBPA coupling cs: -1; Sfp inh: 4%

What do the screens show for `COc1ccccc1-n1cnnc1SCC(=O)Nc1cccnc1Cl`?
ALDH1A1 inh: 25µM*; FBPA coupling cs: 1; GoLoco inh red: 11%; Sfp inh: 14%; NPSR antag: 7%; KDM4E inh: -3%

How did CCN(CC)c1ccc2c(Cl)c(Br)c(=O)oc2c1 do in these assays?
ALDH1A1 inh: 3.2µM*; FBPA coupling cs: 1; GoLoco inh red: 87%; Sfp inh: 56µM*; NPSR antag: 3.2µM*; KDM4E inh: inconclusive

What do the screens show for `Cc1ccc(C(C2C(=O)CC(C)(C)CC2=O)C2C(=O)CC(C)(C)CC2=O)s1`?
ALDH1A1 inh: 7.1µM*; FBPA coupling cs: 0; GoLoco inh red: -8%; Sfp inh: 50µM*; NPSR antag: -13%[46.1 µM]; KDM4E inh: -11%

How did COc1ccccc1N1CCN(C(=O)CSc2nc3ccccc3nc2N2CCC(C)CC2)CC1 do in these assays?
FBPA coupling cs: -2; Sfp inh: -12%

Results for CC(C)C1NC(C(=O)O)Cc2c1[nH]c1ccccc21 (stereo unspecified) ?
ALDH1A1 inh: inconclusive; FBPA coupling cs: 1; GoLoco inh red: 1%; Sfp inh: 8%; KDM4E inh: inconclusive

Results for Clc1ccccc1Cn1nnc2c(Nc3ccccc3)ncnc21 ?
ALDH1A1 inh: 25µM*; FBPA coupling cs: -3; GoLoco inh red: 4%; Sfp inh: -7%; NPSR antag: -21%[46.1 µM]; KDM4E inh: inconclusive

How did COC(=O)c1cccnc1NC(=S)NNC(=O)c1ccncc1 do in these assays?
ALDH1A1 inh: 3%; FBPA coupling cs: -30; GoLoco inh red: 4%; Sfp inh: 10µM*; NPSR antag: 4%[46.1 µM]; KDM4E inh: -18%

How did O=C(NCc1ccco1)c1ccc(C(=O)NCc2ccco2)s1 do in these assays?
ALDH1A1 inh: 2%; FBPA coupling cs: 0; GoLoco inh red: -5%; Sfp inh: -4%; NPSR antag: -11%[46.1 µM]; KDM4E inh: 4%

Results for O=C(Nc1ccc2c(c1)OCCO2)c1ccc(S(=O)(=O)N2CCCCC2)cc1 ?
ALDH1A1 inh: 25µM*; FBPA coupling cs: -2; GoLoco inh red: 4%; Sfp inh: 3%; NPSR antag: -30%[46.1 µM]; KDM4E inh: -10%

Results for CCOc1ccccc1N/C(=C(/C(Cl)=C(Cl)Cl)[N+](=O)[O-])n1cncn1 ?
ALDH1A1 inh: 20µM*; FBPA coupling cs: -4; GoLoco inh red: 10%; Sfp inh: -29%; NPSR antag: -7%[46.1 µM]; KDM4E inh: -13%

What do the screens show for `Cc1ccc(-n2c(C)cc(/C=C3\NC(=O)NC3=O)c2C)c(C)c1`?
ALDH1A1 inh: inconclusive; FBPA coupling cs: -6; GoLoco inh red: 11%; Sfp inh: -24%; NPSR antag: -40%; KDM4E inh: 25µM*

Results for O=C(COC(=O)Cc1ccccc1F)Nc1cc(S(=O)(=O)N2CCOCC2)ccc1N1CCCC1 ?
ALDH1A1 inh: 1%; FBPA coupling cs: 4; GoLoco inh red: 26%; Sfp inh: 6%; NPSR antag: 22%; KDM4E inh: -2%

Results for COc1cc(-c2nnc3sc(Cc4ccccc4)nn23)cc(OC)c1OC ?
ALDH1A1 inh: 22µM*; FBPA coupling cs: 6; GoLoco inh red: 5%; Sfp inh: -15%; NPSR antag: -11%[46.1 µM]; KDM4E inh: 7%

How did CC(C)CC(N=Cc1c(O)c2ccccc2oc1=O)C(=O)O (stereo unspecified) do in these assays?
ALDH1A1 inh: 14µM*; FBPA coupling cs: 5; GoLoco inh red: 13%; Sfp inh: 16%; NPSR antag: 5%; KDM4E inh: 2%

Compound activity deposited in PubChem by National Center for Advancing Translational Sciences (NCATS).
